Bioassay records deposited in PubChem by National Center for Advancing Translational Sciences (NCATS).
HCV inh: inhibitors of hepatitis C virus infection; Huh7.5.1 HCVcc-Cre infection, luciferase reporter, 44 h; actives 3.4% (n = 340,000); Potency, µM (series often up to 41.8 µM), inactives show top-dose activity change, negative = inhibition, hits mostly inhibitors; AID 651820; also: potency is read from the fitted curve at half-maximal effect
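A cell-based infection assay in which seeded cells (1,000 per well) receive test compound after 4 h, are inoculated with HCVcc-Cre at approximately 0.5 moi, and are incubated 44 h before luminescence detection.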
Lassa entry inh: Lassa virus entry inhibition. Lassa virus pseudotype entry inhibition, cell reporter. Potency, µM (titrated, usually from 37.9 µM), inactives show at the highest dose activity change, negative = inhibition, hits mostly inhibitors. actives 1.2% (n = 300,000); calls by dose curve; tested in HEK293 cells; also: potency is read from the fitted curve at half-maximal effect; nearly all actives have a fitted effect of over 50% in size
Giardia FBPA inh: Giardia lamblia aldolase inhibition. A8B2U2. purified Giardia FBPA. Potency, µM (series often up to 59.6 µM), for inactives: at the highest dose activity, negative = inhibition, usual class: inhibitors. actives 0.71% (n = 290,000). AID 2451; also: potency is read from the fitted curve at half-maximal effect; nearly all actives have a fitted effect of over 55% in size
Target sequence (A8B2U2 whole entry, looked up): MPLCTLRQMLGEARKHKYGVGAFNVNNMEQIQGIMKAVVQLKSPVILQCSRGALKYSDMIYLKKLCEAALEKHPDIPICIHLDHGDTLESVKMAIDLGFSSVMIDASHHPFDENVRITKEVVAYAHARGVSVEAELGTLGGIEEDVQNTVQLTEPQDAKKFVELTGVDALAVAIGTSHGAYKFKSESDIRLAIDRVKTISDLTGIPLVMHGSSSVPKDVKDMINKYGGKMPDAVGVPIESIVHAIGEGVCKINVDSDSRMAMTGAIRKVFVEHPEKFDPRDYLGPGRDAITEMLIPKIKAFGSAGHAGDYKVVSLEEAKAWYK
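40 nM FBPA preincubated 10 min at RT with compound (up to 57.5 uM final), then substrate plus GAPDH/TPI/NAD/arsenate coupling and diaphorase/resazurin added. Fluorescence read after 20 min at RT, 525/598 nm.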
HCMV antiviral: inhibitors of human cytomegalovirus | HFF cells, HCMV-luciferase reporter, 72 h; hits give low values | activity change, negative = inhibition, % at 57.5 µM | actives 4.5% (n = 410,000) | AID 1259415; in the data active = activity change below about -60%; inconclusive = no clear call, values can overlap the other calls; inactive = above about -39%
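Luciferase read-out from HCMV-luciferase-infected HFFs (MOI 1 PFU/cell) 72 h post infection at 37C; compounds added after 16 h cell attachment; activity normalized between buffer-only basal and Salinomycin (10uM) inhibitor controls.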
MARV entry inh: inhibitors of Marburg virus binding or cell entry. Marburg virus pseudotyped entry inhibition, cell reporter. Potency, µM (series often up to 37.8 µM), for inactives: at the top dose activity change, negative = inhibition, most hits filed as inhibitors. actives 1.8% (n = 300,000). AID 540276; calls by dose curve; tested in HEK293 cells; also: potency is read from the fitted curve at half-maximal effect
FMDV inh: blocks foot and mouth disease virus. FMDV antiviral cell-based qHTS. Potency, µM (highest dose often 57.9 µM), without a hit: at the top dose activity change, negative = inhibition, actives largely listed as inhibitors. actives 1.2% (n = 410,000). AID 1159524; calls by dose curve; tested in HEK293T cells; also: read-out not given here; potency is read from the fitted curve at half-maximal effect; nearly all actives have a fitted effect of over 45% in size
Active calls of the source: *; ? = inconclusive; nt = not tested or not shown; ! = not active in a repeat; [ ] = dose if it differs, or a comment. This is a sample that favours compounds with a hit; in the whole collection about 8.3% have one here. Unless noted, calls follow the shape of the dose curve; as a rule, active = well fitted curve in the direction sought with a large enough effect; inconclusive = small, poorly fitted or top-dose-only effect, or another doubt; inactive = no such curve, though single readings can be large; an effect the other way counts as inactive or inconclusive. % is scaled to controls: 0 for no effect and ±100 for the full control effect.

SMILES	HCV inh	Lassa entry inh	Giardia FBPA inh	HCMV antiviral	MARV entry inh	FMDV inh
COC1=C(C(=O)c2ccccc2)C(=O)[C@@]2(CC=C(C)C)C[C@@H]([S+](=O)([O-])c3ccccc3)C(C)(C)[C@@]1(CC=C(C)C)C2=O	nt	?	nt	nt	-16.6%[14.2 µM]	nt
COC(=O)C1C[C@@]23C(=NN=C(SC)C2N(C)c2ccc(OC)cc23)N1C(C)=O (some centres undefined)	nt	?	nt	nt	-33.2%[14.2 µM]	nt
Cc1ccc(CS(=O)(=O)c2ccc(C(=O)N3CCCCC3)cc2[N+](=O)[O-])cc1	-9.4%	-34.6%	0.2%	-26.8	?	?
N#Cc1c(N)nc(SCc2ccccn2)c(C#N)c1-c1cccs1	?	?	-0.4%	-68.5*	1.0%	-1.3%
COc1ccccc1CCNC(=O)c1cc(-c2ccccn2)nc2ccccc12	11.2µM*	-7.8%	nt	-7.3	-32.0%	-22.6%
COC(=O)Cn1c(C2CC(=O)N(c3c(C)cccc3C)C2)nc2ccccc21 (centres undefined)	nt	10.1%[46.1 µM]	nt	3.2	6.4%[46.1 µM]	-29.5%
O=C(c1cc(F)ccc1F)C1CCCN(Cc2cccn2-c2ccccn2)C1 (centres undefined)	6.0%	nt	5.0%	-32.4	nt	18.2%
CC[C@H](C)[C@H](NC(=O)[C@H](Cc1ccc(O)cc1)NC(=O)[C@H](Cc1cnc[nH]1)NC(=O)[C@H](CCCNC(=N)N)NC(=O)[C@H](CC(C)C)NC(=O)[C@H](C)NC(=O)[C@@H](N)CO)C(=O)N[C@@H](CC(N)=O)C(=O)N[C@@H](CC(C)C)C(=O)N[C@H](C(=O)N[C@H](C(=O)N[C@@H](CCCNC(=N)N)C(=O)N[C@@H](CCC(N)=O)C(=O)N[C@@H](CCCNC(=N)N)C(=O)N[C@@H](Cc1ccc(O)cc1)C(N)=O)[C@@H](C)O)[C@@H](C)CC	nt	nt	-0.2%	nt	nt	nt
COC(=O)[C@@H]1CCCN1Cc1ccc2c(c1)CN(Cc1ccc3c(c1)CCO3)CCO2	nt	nt	nt	nt	nt	-6.9%
O=C(CSC1=NCCS1)Nc1nc2c(s1)CCCC2	?	23.7%	-25.8%	-73.0*	24.2%	19.6%
NS(=O)(=O)c1ccc(Nc2nc(-c3ccc(O)cc3)cs2)cc1	?	-39.7%[14.3 µM]	-18.3%	?	0.5%	-6.0%
C[C@H]1CN=C(N(C)C)N1CCc1cccc(F)c1	?	nt	nt	-10.6	nt	-2.8%
CCCCNC(=O)c1ccc(NC(=O)C2CCCO2)cc1 (centres undefined)	0.2%	3.3%	-5.1%	-89.6*	13.8%	42.3%
Cc1ccc(C(=O)NCC(c2ccc(Cl)cc2)N2CCCCC2)cc1 (centres undefined)	nt	-0.8%[46.1 µM]	nt	-5.2	?	-19.7%
CCOc1cccc(C(=O)Nc2ccc3oc(Cc4ccc(Cl)cc4)nc3c2)c1	?	?	-0.4%	-60.3*	?	8.91µM*
CC(=O)c1cccc(Nc2nc(-c3ccccc3)cs2)c1	2.51µM*	?	-6.8%	48.1	?	11.6%
CCCCC(=O)Nc1nnc(SCc2cc(=O)n3cc(C)ccc3n2)s1	nt	18.6%[46.1 µM]	nt	-29.2	nt	-11.4%
COc1ccc(Nc2ncc(C(=O)N3CCC(C(N)=O)CC3)c3ccccc23)cc1	11.9%	0.0%	-8.7%	-7.0	-26.8%	14.4%
Cc1nn(C)c(C)c1NC(=O)COc1ccc(Cl)cc1Br	?	?	nt	-93.1*	?	?
COc1ccc(CCNC(=O)Cn2c(=O)n(Cc3ccco3)c(=O)c3ccc(Cl)cc32)cc1OC	11.2µM*!	-5.9%	-13.2%	?	?	0.0%
COc1cccc(NC(=O)CSc2c3c(nc4ccccc24)CCCC3)c1	?	?	2.8%	9.0	?	31.6µM*
Cc1nc2ccccn2c(=O)c1CCN1CCC(C(=O)c2ccc(F)cc2)CC1	?	-10.1%	1.2%	-38.0	6.31µM*!	-2.5%
O=C(NCCCN1CCCC1)c1cc(Sc2ccc(F)cc2)nc2ccccc12	16.7%	nt	-3.8%	-39.4	?	-12.7%
CC(CN1CCNCC1)(NS(=O)(=O)c1ccccc1)c1ccccc1 (centres undefined)	?	-21.7%	8.4%	25.1	11.2µM*	-7.2%
